Screens: PubChem BioAssay, National Center for Advancing Translational Sciences (NCATS)
Only some compounds are listed: those with a hit (about 11% of all), similar ones and a draw of the others.
NPR1 antag: Natriuretic polypeptide receptor (hNpr1) antagonism - Primary qHTS. Atrial natriuretic peptide receptor 1 (Homo sapiens), P16066. HEK293 hNpr1 GloSensor cGMP, ANP-stimulated luminescence. Potency, µM (titrated, usually from 46.3 µM), for the others: at the highest dose activity change, negative = inhibition, usual class: inhibitors. 76,000 compounds, 1.6% hits; calls by dose curve; note: nearly all actives have a fitted effect of over 60% in size
Target sequence (P16066 whole entry, looked up): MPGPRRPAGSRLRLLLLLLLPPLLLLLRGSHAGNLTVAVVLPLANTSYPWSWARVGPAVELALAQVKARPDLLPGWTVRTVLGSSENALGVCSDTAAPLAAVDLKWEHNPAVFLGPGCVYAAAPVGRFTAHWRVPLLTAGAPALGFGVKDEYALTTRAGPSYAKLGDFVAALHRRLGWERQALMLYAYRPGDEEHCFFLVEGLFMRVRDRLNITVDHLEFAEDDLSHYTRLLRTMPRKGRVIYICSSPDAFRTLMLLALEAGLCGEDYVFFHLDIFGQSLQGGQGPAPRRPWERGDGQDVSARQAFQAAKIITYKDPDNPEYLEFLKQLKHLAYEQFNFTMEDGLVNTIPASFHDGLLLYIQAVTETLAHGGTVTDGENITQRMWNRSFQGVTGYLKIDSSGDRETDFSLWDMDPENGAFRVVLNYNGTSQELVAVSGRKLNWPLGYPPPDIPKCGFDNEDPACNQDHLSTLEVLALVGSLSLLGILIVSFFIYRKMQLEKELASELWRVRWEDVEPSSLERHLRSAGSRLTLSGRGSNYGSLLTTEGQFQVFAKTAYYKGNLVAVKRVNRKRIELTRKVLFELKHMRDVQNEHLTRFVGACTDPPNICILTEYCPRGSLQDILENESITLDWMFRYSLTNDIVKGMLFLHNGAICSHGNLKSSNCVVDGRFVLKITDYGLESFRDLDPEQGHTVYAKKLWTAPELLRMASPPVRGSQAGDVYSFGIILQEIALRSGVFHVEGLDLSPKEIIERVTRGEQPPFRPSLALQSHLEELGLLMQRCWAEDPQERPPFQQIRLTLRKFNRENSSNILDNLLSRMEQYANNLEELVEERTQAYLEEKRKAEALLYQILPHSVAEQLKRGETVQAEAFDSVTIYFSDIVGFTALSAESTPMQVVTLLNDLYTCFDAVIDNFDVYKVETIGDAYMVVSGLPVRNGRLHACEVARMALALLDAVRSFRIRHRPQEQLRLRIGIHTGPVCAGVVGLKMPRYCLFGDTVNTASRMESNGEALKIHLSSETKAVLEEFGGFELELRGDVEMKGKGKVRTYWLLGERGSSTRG
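HEK293 cells stably expressing human Npr1 and cGMP GloSensor pGS-40F, loaded 2 h with 2% GloSensor reagent, given compound 30 min at room temperature. Luminescence read before and 20 min after 0.1 nM hNppA.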
HEK293 tox: Cytotoxic Profiling in HEK 293 Cell Line of Diverse Libraries Using Quantitative High-Throughput Screening | HEK 293 viability, ATP luminescence (CellTiter-Glo), 48-72 h | Potency, µM (doses to about 115 µM), for the others: top-dose activity change, negative = cytotoxicity, most hits filed as inhibitors | 94,000 compounds, 6.6% hits; note: nearly all actives have a fitted effect of over 60% in size
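Viability of HEK 293 cells, plated at 250 cells/well, was judged by cellular ATP after compound treatment for 48 or 72 hr. Luminescence was imaged 10 min after CellTiter-Glo addition at room temperature.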
3T3 cytotox: Cytotoxic Profiling in NIH 3T3 Cell Line of Diverse Libraries Using Quantitative High-Throughput Screening. NIH 3T3 viability, CellTiter-Glo ATP luminescence, 48-72 h. Potency, µM (titrated, usually from 96.7 µM), without a hit: at the highest dose activity change, negative = cytotoxicity, actives largely listed as inhibitors. 94,000 compounds, 4.3% hits. AID 1345082, 2018; note: nearly all actives have a fitted effect of over 55% in size
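Cytotoxicity was measured by CellTiter-Glo ATP luminescence after 48 or 72 h compound exposure at 37 °C. Mouse NIH 3T3 fibroblasts were seeded at 400 cells/well and dosed by 23 nL pin transfer.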
Luciferase inh: Firefly luciferase inhibition profiling of diverse chemical library using quantitative high-throughput screening; purified P. pyralis luciferase, luminescence, biochemical; Potency, µM (doses to about 115 µM), hits mostly inhibitors; 76,000 compounds, 2.5% hits; Luciferin 4-monooxygenase (Photinus pyralis), P08659; note: nearly all actives have a fitted effect of over 65% in size
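Biochemical qHTS: compound (6-point titration) added to 10uM D-luciferin plus 10uM ATP in Tris acetate pH 7.5 buffer with Mg, Tween-20 and BSA, then purified enzyme at 10nM; light output imaged.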
* hit, by the source's call; [ ] = another dose, or the depositor's remark. Unless noted, calls come from the whole dose curve; as a rule, active = well fitted curve in the direction sought with a large enough effect; inconclusive = small, poorly fitted or top-dose-only effect, or another doubt; inactive = no such curve, though single readings can be large; an effect the other way counts as inactive or inconclusive. % is set by controls: 0 for no effect and ±100 for the full control effect; potency is the fitted concentration of half-maximal effect.

`CC(C)NC(=O)c1cn2cc(-c3ccccc3)sc2n1` gave HEK293 tox 71µM* and 3T3 cytotox inconclusive.
`O=C(OCc1ccccc1)N1CCOCC12CCN(Cc1ccncc1)CC2` gave NPR1 antag -5%[70.6 µM], HEK293 tox 50µM*, 3T3 cytotox 35µM* and Luciferase inh inactive.
NCCCC(=O)N1CCC2(CC1)CN(C(=O)c1ccc(Cl)cc1)CCO2 was read as HEK293 tox 3% and 3T3 cytotox 32µM*.
For COc1ccc(-c2ccc(C(=O)NCC3CC3)c(Cl)c2)nn1 the results were HEK293 tox -20%[172 µM] and 3T3 cytotox -21%[138 µM].
For COCCNC(=O)CC(c1ccc(Cl)cc1)c1c[nH]c2ccc([N+](=O)[O-])cc12 (stereo not given) the results were NPR1 antag inconclusive, HEK293 tox 40µM*, 3T3 cytotox inconclusive and Luciferase inh inactive.
`O=C(NCc1cccc(C(F)(F)F)c1)c1ccc2nnc(-c3cc(C(F)(F)F)cc(C(F)(F)F)c3)n2c1` gave HEK293 tox 14µM* and 3T3 cytotox 20µM*.
Screening CCCC[S+](=O)([O-])N1C[C@@H](C(=O)OCC)[C@@H]2Oc3cc(OC)ccc3[C@@H]21 returned HEK293 tox inconclusive and 3T3 cytotox -36%.
Screening O=C(C1CC1)N1CCC2(CC1)Cc1ccccc1NC2=O returned NPR1 antag -3%[70.6 µM], HEK293 tox -3%[172 µM], 3T3 cytotox -4%[138 µM] and Luciferase inh inactive.
For O=C1CC2(CCN(C(=O)c3ccc4c(c3)OCO4)CC2)Oc2ccccc21 the results were NPR1 antag 6%, HEK293 tox inconclusive, 3T3 cytotox inconclusive and Luciferase inh inactive.
Screening CCCn1ncc(N2CCC(C(=O)N(CCCOC)Cc3ccc4c(c3)CCCN4CC)CC2)cc1=O returned HEK293 tox 22µM* and 3T3 cytotox 35µM*.
For Cc1cnc(NC(=O)c2ccc3c(c2)OCCN(Cc2ncccn2)C3)s1 the results were NPR1 antag 0%[70.6 µM], HEK293 tox inconclusive, 3T3 cytotox -30%[138 µM] and Luciferase inh 40µM*.
COc1cc(F)ccc1-c1cc(C(=O)NCc2c(C)cc(C)[nH]c2=O)c2c(c1)ncn2C was read as NPR1 antag 4%[70.6 µM], HEK293 tox inconclusive, 3T3 cytotox 25µM* and Luciferase inh inconclusive.
CSc1ccc(-c2cccc(C(=O)NCCNC(=O)c3ccc(C(F)(F)F)cc3)c2)cc1 was read as HEK293 tox -5% and 3T3 cytotox -21%.
For C=CCO[C@@H]1CCN2C(=O)c3cc(-c4cc(Cl)ccc4OC)ccc3NC(=O)[C@H]12 the results were NPR1 antag -16%[70.6 µM], HEK293 tox 63µM*, 3T3 cytotox 100µM* and Luciferase inh inactive.
Screening O=C(NCCN1C(=O)C2(CCCCC2)C1c1ccccc1)C1CC=CC1 (stereo not given) returned HEK293 tox inconclusive and 3T3 cytotox -25%.
For COc1cccc(CN2Cc3nc(OCc4ccc(F)cc4)ccc3OCC2=O)c1 the results were NPR1 antag inconclusive, HEK293 tox 100µM*, 3T3 cytotox inconclusive and Luciferase inh inactive.
COc1ccccc1C(=O)N1CCN(Cc2ccccc2-c2ccc(C)c(Cl)c2)CC1 was read as HEK293 tox inconclusive and 3T3 cytotox 35µM*.
O=C1CCCCC(C(=O)N2CCN(c3ccccn3)CC2)N1 (stereo not given) was read as HEK293 tox 2% and 3T3 cytotox -21%.
Screening COc1ccc2nc([C@H]3CCN(CC(C)C)C3)[nH]c2c1 returned NPR1 antag -14%[70.6 µM], HEK293 tox 89µM*, 3T3 cytotox 112µM* and Luciferase inh inactive.
Screening CC(=O)N1CCC(N2CCC(Cc3ccc(CCC(=O)N(C)C)cc3)CC2)CC1 returned HEK293 tox -23% and 3T3 cytotox -21%.
Screening COc1cccc(C(=O)N2CCCC(C(=O)N3CCC(c4nc5ccncc5[nH]4)CC3)C2)c1 (stereo not given) returned HEK293 tox inactive and 3T3 cytotox -7%.
COc1cccc(-c2ccc(CN3C4CCC3CN(C(C)C)C4)cc2)c1 was read as HEK293 tox 0% and 3T3 cytotox inactive.
